From PubChem BioAssay (NCI) come the findings set out here.

Assay [1] is described as follows: NCI Yeast Anticancer Drug Screen. Data for the rad50 strain (AID 155).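 Also: 0% = growth of vehicle-only cultures of the same strain.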 Conditions: S. cerevisiae rad50 strain growth inhibition; at 50.0 µM; stronger effect = higher value. Put shortly: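 A DNA repair-deficient yeast mutant serves as the test organism; compound-induced growth inhibition is calculated against vehicle-treated cells.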
A short description of assay [2]: NCI Yeast Anticancer Drug Screen. Data for the mec2-1 strain (AID 157). Conditions: S. cerevisiae mec2-1 strain, at 50.0 µM, stronger effect = higher value. Summed up:
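Compounds were applied to mec2-1 yeast cells. Their growth was then compared with that of vehicle-treated cultures to give growth inhibition.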

A short description of assay [3]: NCI Yeast Anticancer Drug Screen. Data for the sgs1 mgt1 strain (AID 161).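 Also: 0% = growth of cultures given vehicle only.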 Conditions: S. cerevisiae sgs1 mgt1 strain, at 50.0 µM, stronger effect = higher value. Put shortly: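 Compounds are added to genetically altered yeast, and growth is compared with cultures given vehicle alone to give percent inhibition.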
A short description of assay [4]: NCI Yeast Anticancer Drug Screen. Data for the cln2 rad14 strain (AID 165).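 Also: 0% = growth equal to vehicle treated cultures.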 The conditions noted are these: S. cerevisiae cln2 rad14 strain, at 50.0 µM, stronger effect = higher value. Put shortly: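 Strain: cln2 rad14 yeast, altered in cell cycle control and DNA damage repair. Read-out: growth inhibition vs vehicle.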
A short description of assay [5]: NCI Yeast Anticancer Drug Screen. Data for the bub3 strain (AID 167). Conditions: S. cerevisiae bub3 mutant strain, at 50.0 µM, stronger effect = higher value. Put shortly:
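Inhibition values come from growth of compound-treated mutant yeast normalised to vehicle-treated controls.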

Assay [6] can be described thus: NCI Yeast Anticancer Drug Screen. Data for the mlh1 rad18 strain (AID 175). Conditions: S. cerevisiae mlh1 rad18 strain growth inhibition; at 50.0 µM; stronger effect = higher value. Put shortly:
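A repair-deficient yeast strain is exposed to test compound, and growth is scored relative to vehicle-treated controls.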

Each structure is given as a SMILES string. About 79,000 compounds went through this panel and 15% of them were active in at least one assay; those are over-represented in the sample as a whole. Values without a mark were called inactive. Activity calls are given as the source filed them. Rule as the data show it: active = growth inhibition above about 70%; inactive = the rest.

With `CC1(C)CS(=O)(=O)C(=O)N1CCC(=O)O`, the growth inhibition is 9.8% in assay [1]; 15.4% in assay [2]; 7.8% in assay [3]; 3.85% in assay [4]; 6.45% in assay [5]; 24.9% in assay [6].
Consider `O=c1c2cccnc2ncn1CCN1CCCC1`, for which the growth inhibition in assay [1] is 5.25%; in assay [2] it was -11.6%; in assay [3], -3.5%; in assay [4] it was 8.4%; in assay [5] it was -1.8%; in assay [6] it was 21.1%.
For the molecule `CCCC(=O)Oc1ccc(Cl)cc1C`, the growth inhibition is -2.3% in assay [1]; -1.05% in assay [2]; 2.85% in assay [3]; -57.6% in assay [4]; -13.6% in assay [5]; -3.85% in assay [6].
On to `C#CCN(CC#C)C(=O)CCCCCCCCC=C`, for which the growth inhibition is 97% (active) in assay [1]; 96.5% (active) in assay [2]; 97% (active) in assay [3]; 86% (active) in assay [4]; 97.5% (active) in assay [5]; 97.2% (active) in assay [6].
Regarding `COC(=O)c1cc(-c2cccnc2)[nH]c(=O)c1C#N`, the growth inhibition in assay [1] is -5.4%; in assay [2], -36.6%; in assay [3] it was -39.9%; in assay [4], -15.7%; in assay [5] it was -9.7%; in assay [6], -14.2%.
As to `Cc1ccc(N=C2SC(=NN(C)C)SC2=Nc2ccc(C)cc2)cc1`, the growth inhibition in assay [1] was 18.9%; in assay [2] it was -14.1%; in assay [3], 8.35%; in assay [4], -20.3%; in assay [5], -5.25%; in assay [6], -11.6%.
On to `CCOC(=O)N1C=Cc2ccccc2C1C(=N)N` (stereo unspecified), for which the growth inhibition was -20.2% in assay [1]; -12.3% in assay [2]; -11% in assay [3]; -7.7% in assay [4]; -6.3% in assay [5]; -13.6% in assay [6].
On to `O=C(Oc1ccc(Cl)cc1)c1ccccc1`, for which the growth inhibition was 25.3% in assay [1]; -2.1% in assay [2]; -1.65% in assay [3]; 2.25% in assay [4]; -7.75% in assay [5]; -25.6% in assay [6].
For `CCC(C(=O)O)C(C)(C)C` (stereo unspecified), the growth inhibition was 6.8% in assay [1]; 0.55% in assay [2]; 1.8% in assay [3]; -4.9% in assay [4]; -0.3% in assay [5]; 9.3% in assay [6].
On to `N#CC1(C2CC(=O)N(c3ccccc3)C2=O)CCCCC1=O` (stereo unspecified), for which the growth inhibition in assay [1] is 10.4%; in assay [2] it was -21.7%; in assay [3], 26.5%; in assay [4], -3.1%; in assay [5] it was 2%; in assay [6], -6.7%.
For `NC(CSSCC(NC(=O)CNC(=O)OCc1ccccc1)C(=O)O)C(=O)O` (stereo unspecified), the growth inhibition in assay [1] was -13.3%; in assay [2], -38%; in assay [3] it was -11.2%; in assay [4] it was -62.8%; in assay [5] it was -1.05%; in assay [6] it was 2%.
With `CC[O-].CC[O-].O=C([CH-]C(=O)c1cccnc1)c1ccccc1.O=C([CH-]C(=O)c1cccnc1)c1ccccc1.[Ti+4]`, the growth inhibition is -0.05% in assay [1]; 19.8% in assay [2]; -19.9% in assay [3]; -16.2% in assay [4]; -11.6% in assay [5]; -8.4% in assay [6].
On to `CSc1c(C)c(C)nn1-c1ccccc1`, for which the growth inhibition in assay [1] was -8.35%; in assay [2] it was -7.6%; in assay [3], 9.45%; in assay [4], -1.4%; in assay [5] it was 1.35%; in assay [6], -5.75%.
In the case of `CCCCN(CCCC)C(=O)OCC`, the growth inhibition in assay [1] was 30.2%; in assay [2], 8.3%; in assay [3], 6.35%; in assay [4], 12.4%; in assay [5], 19.2%; in assay [6], 14.5%.
For the molecule `COc1ccc2c(c1OC)C(=O)O[C@@H]2[C@H]1c2c(cc3c(c2OC)OCO3)CCN1C`, the growth inhibition in assay [1] is 5.7%; in assay [2], -28.9%; in assay [3], -27.8%; in assay [4], 6.75%; in assay [5], -7.35%; in assay [6], 11.3%.
As for `O=[N+]([O-])c1ccc(O)c(N=Cc2ccc(C=Nc3cc([N+](=O)[O-])ccc3O)cc2)c1`, the growth inhibition in assay [1] was -24.9%; in assay [2], -19.8%; in assay [3], -13.8%; in assay [4], 1.2%; in assay [5], -5.1%; in assay [6], -17.6%.
Regarding `CCN(CC)CCOc1cc(C(C)C)ccc1C`, the growth inhibition in assay [1] is 76% (active); in assay [2] it was 63.5%; in assay [3], 63.5%; in assay [4] it was 76.2% (active); in assay [5] it was 40.5%; in assay [6], 78.2% (active).
Take `O=CC(=O)c1cccc([N+](=O)[O-])c1`: the growth inhibition was 3.55% in assay [1]; 7.75% in assay [2]; -3.6% in assay [3]; 11.4% in assay [4]; -29.2% in assay [5]; 10.4% in assay [6].
Regarding `COc1ccc(NC(=O)NNS(=O)(=O)c2ccc(C)cc2)cc1`, the growth inhibition in assay [1] was 10.1%; in assay [2], 6.15%; in assay [3] it was 6.6%; in assay [4], 4.9%; in assay [5], 13.9%; in assay [6] it was -36.9%.
As to `OCCn1nnc2ccccc21`, the growth inhibition in assay [1] is -0.55%; in assay [2] it was -2%; in assay [3], -4.35%; in assay [4], 5.35%; in assay [5], 1.7%; in assay [6], -3.7%.
For the molecule `CC(C)CC1=C(N(C)C)C(=O)C=C(N(C)C)C1=O`, the growth inhibition in assay [1] was -0.35%; in assay [2], -9.4%; in assay [3] it was 10.2%; in assay [4], -5.65%; in assay [5] it was -9.85%; in assay [6], -13.4%.
